Values joined by “and” are separate entries in the source; they are usually repeats but may differ in a detail not shown here. Identical values can stand only once. Screen size: about 16,000 compounds; about 4,000 (25%) were called active. Inconclusive results (about 26%) are left out. Only a sample is shown. A number with no mark means an inactive call. Calls come from the whole dose curve; as a rule, active = well fitted curve in the direction sought with a large enough effect; inconclusive = small, poorly fitted or top-dose-only effect, or effect the other way; inactive = no such curve, though single readings can be large or run the other way.
Target: Cytochrome P450 2C9 (Homo sapiens) (UniProt P11712)
Test: Cytochrome panel assay with activity outcomes
Conditions: recombinant CYP, pro-luciferin dealkylation, luminescence, p450-cyp2c9; series mostly up to 57.1 µM
% is set by controls: 0 for no effect and ±100 for the full control effect.

Cytochrome P450 2C9 (Homo sapiens), sequence (P11712 whole entry, looked up): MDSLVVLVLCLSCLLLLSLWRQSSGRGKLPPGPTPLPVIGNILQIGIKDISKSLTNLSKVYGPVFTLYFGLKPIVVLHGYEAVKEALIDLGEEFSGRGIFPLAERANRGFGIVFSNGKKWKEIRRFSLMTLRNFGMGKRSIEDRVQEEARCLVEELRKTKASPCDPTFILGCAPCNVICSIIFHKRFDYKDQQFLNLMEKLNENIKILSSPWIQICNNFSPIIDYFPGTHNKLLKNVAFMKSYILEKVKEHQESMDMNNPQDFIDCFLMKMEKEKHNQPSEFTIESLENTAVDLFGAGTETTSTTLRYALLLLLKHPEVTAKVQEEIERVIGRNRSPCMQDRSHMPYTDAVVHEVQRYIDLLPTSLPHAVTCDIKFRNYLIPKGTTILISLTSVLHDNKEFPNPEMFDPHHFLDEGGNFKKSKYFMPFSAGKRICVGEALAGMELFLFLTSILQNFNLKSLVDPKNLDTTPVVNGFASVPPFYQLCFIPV

Row | SMILES | AC50 | activity, negative = inhibition
1 | Cc1ccc2c(c1)N(CC(=O)NC1CCCc3ccccc31)C(=O)CO2 (centres undefined) | inactive | –
2 | O=C(c1ccc(Cl)cc1)N1CCN(C(=O)c2ccco2)CC1 | inactive | –
3 | O=c1oc(-c2ccco2)nc2c1cnn2-c1ccccc1 | 12.6 µM (active) | –
4 | CCN1C(=O)[C@H]2[C@H]3[C@H](O)[C@H](O)C/C(=N/OC[C@@H](O)[C@H]4O[C@H]5OC(C)(C)O[C@H]5[C@@H]4O)[C@@H]3CC[C@@H]2C1=O | – | 11.9% [at 11.4 µM]
5 | O=C1[C@H]2[C@H]3[C@H](O)[C@H](O)C/C(=N/OCc4ccccc4)[C@H]3CC[C@@H]2C(=O)N1C[C@@H]1CCCO1 | – | -4.81% [at 11.4 µM]
6 | CN(N=O)C(=O)N[C@H]1[C@@H](O)[C@H](O)[C@H](CO)O[C@@H]1O | inactive | –
7 | CCOC(=O)CSc1nnc(CSc2nc3sc4c(c3c(=O)[nH]2)CCCC4)n1-c1ccccc1 | 5.01 µM (active) | –
8 | CCCCCc1nc2c(C#N)c(-c3ccc(Cl)cc3)ccn2n1 | 3.55 µM (active) | –
9 | CCn1c(C)nc2cc(S(=O)(=O)C(F)F)ccc21 | inactive | –
10 | CC(C)(C)NC(=O)COC(=O)c1cncc(Br)c1 | inactive | –
11 | CC1(C)OC(C(N)=O)C(C(N)=O)O1 (centres undefined) | inactive | –
12 | COc1ccc(CNc2cc(-c3ccccc3CN(C)C)ncn2)c(OC)c1 | – | 4.22% [at 2.29 µM]
13 | CCOC(=S)NC(=O)c1sc2ccccc2c1Cl | 0.0631 µM (active) | –
14 | Cc1cccc(C)c1NC(=O)C[N+](C)(C)C | inactive | –
15 | Cc1ccc(C(=O)N/N=C\c2ccc[nH]2)cc1[N+](=O)[O-] | inactive | –
16 | Cc1nc(CN2CCCCC2)c(O)c(=O)[nH]1 | – | 7.96% [at 11.4 µM]
17 | CC(C)[C@H]1C(=O)C(C(N)=O)=C(O)[C@]2(O)C(=O)C3=C(O)c4c(O)ccc(N(C)C)c4C[C@H]3C[C@@H]12 | inactive | –
18 | Cc1ccc(C)c(NC(=O)c2ncn[nH]2)c1 | inactive | –
19 | CN(C)C[C@H]1CCC2=C(C1=O)C(c1ccc(Cl)c(Cl)c1)C1=C(CC[C@H](CN(C)C)C1=O)O2 | – | -1.08% [at 11.4 µM]
20 | Cn1c2c(c(=O)n(C)c1=O)[C@@H]1c3c(ccc4ccccc34)OC[C@@H]1CO2 | 12.6 µM (active) | –
21 | O=C1C(Cc2ccccc2)C(c2ccccc2)N1c1ccccc1 (centres undefined) | 7.08 µM (active) | –
22 | Cc1cc(O)c(C(C)C)cc1N=Cc1ccccc1O | 0.631 µM (active) | –
23 | Cc1cc(C(=O)OC2CCOC2=O)c2ccccc2n1 (centres undefined) | inactive | –
24 | CC(CCC(=O)O)(c1cc(Br)c(O)c(Br)c1)c1cc(Br)c(O)c(Br)c1 | 3.16 µM (active) | –
25 | O=C(O)[C@@H](O)c1ccc(F)cc1 | – | -3.58% [at 11.4 µM]

Row | SMILES | AC50 | activity, negative = inhibition
26 | CCCC[C@@H]1C[C@H]1C(NC(=O)c1ccco1)c1ccc(C(=O)OC)cc1 (some centres undefined) | 0.794 µM (active) | –
27 | COC(=O)c1ccccc1-c1ccc(/C=C2\C(=O)N(c3ccccc3)N=C2c2ccccc2)o1 | 5.62 µM (active) | –
28 | C[C@@H](C(=O)Cc1ccc2ccccc2c1)[C@@H]1C[C@@]1(C)[C@@H](NP(=O)(c1ccccc1)c1ccccc1)c1ccccc1 | 3.16 µM (active) | –
29 | COc1ccc(NC(=O)N2CCC3(CC2)CCN(S(=O)(=O)c2ccccc2)CC3)cc1 | inactive | –
30 | Nc1ccccc1C#Cc1ccccc1 | 7.94 µM (active) and 14.1 µM (active) | –
31 | CCCc1[nH]nc2c1C(c1ccncc1)C(C#N)=C(N)O2 (centres undefined) | 2.51 µM (active) | –
32 | NNC(=O)c1ccncc1 | – | -14.5% [at 25.6 µM]
33 | CCOc1c2ccc(C(=O)NCc3ccc(OC(F)(F)F)cc3)cc2nn1C | 15.8 µM (active) | –
34 | CC1(C)CC2(CCO1)OC(=O)CC2C(=O)NCCc1ccccc1 (centres undefined) | inactive | –
35 | Cc1c2cccc(Sc3ccccc3)c2c2c3c(cccc13)[S+](c1ccccc1)C2 (centres undefined) | 2.51 µM (active) | –
36 | O=c1c(-c2ccccc2)nc2cncnc2n1C1CC1 | inactive | –
37 | COc1ccc(-n2c(=O)cnc3cnc(Oc4cccc(Cl)c4)nc32)cc1 | inactive | –
38 | O=C(O)C[C@H]1OCC=C2C[N@@+]3([O-])CC[C@]45c6ccccc6N[C@@H]4[C@@H]1[C@H]2C[C@H]53 | – | 5.86% [at 11.4 µM]
39 | CC1(C)O[C@@H]2C[C@H]3[C@H]4C[C@H](F)C5=CC(=O)C=C[C@@]5(C)[C@@H]4[C@H](O)C[C@]3(C)[C@]2(C(=O)CO)O1 | – | -11.4% [at 25.6 µM]
40 | CC(=O)Nc1cc(C(F)(F)F)ccc1Oc1cccc(Br)c1 | 3.98 µM (active) | –
41 | CC1(C)O[C@@H]2C[C@H]3[C@H]4C[C@H](F)C5=CC(=O)CC[C@]5(C)[C@@H]4[C@H](O)C[C@]3(C)[C@]2(C(=O)CO)O1 | inactive | –
42 | O=C(c1ccccc1)c1cc(F)c(N2CCOCC2)cc1Cl | inactive | –
43 | CCCNC1CCS(=O)(=O)C1 (centres undefined) | inactive | –
44 | CCOC(=O)C1(S(=O)(=O)c2ccc(Cl)cc2)CCN(Cc2ccc(Cl)cc2)CC1 | 3.55 µM (active) | –
45 | Cc1ccc(NCCC(=O)c2ccc(Cl)cc2)cc1C | inactive | –
46 | O=c1c(-c2cc(F)cc(F)c2)nc2cnc(N3CCNCC3)nc2n1Cc1cccs1 | 3.98 µM (active) | –
47 | COCCCN=CC1=C(O)CC(C)(C)CC1=O | inactive | –
48 | Oc1ccccc1CNn1cnnc1 | inactive | –
49 | Cc1ccc(CNC(=O)Cn2c(=O)oc3ccccc32)o1 | inactive | –

From PubChem BioAssay AID1851 (National Center for Advancing Translational Sciences (NCATS), 2009)
